In PubChem BioAssay (NCI):
Several values for one entry are separate records, joined by “and”; a condition that tells them apart may be missing. Equal entries are not always repeated. The panel holds about 83,000 compounds, 20% with a hit somewhere; the sample as a whole holds those more often.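 Interpretation: 100, growth as untreated; towards 0, rising growth inhibition; 0, no net growth; 0 to -100, cell death. Compounds scoring below 10 were considered active.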 Some structures have more than one record in an assay (separate samples or runs), and their calls can disagree. Activity calls are given as the source filed them.

Tested on: A549/ATCC NSCLC
Test: NCI-60 one-dose screen, 48 h (100 = growth as untreated, 0 = no growth, -100 = all killed)
Settings: 10 µM unless noted

Structure (SMILES) | growth
CC(=O)Nc1cccc2c1CCCC2 | 63.6% (inactive) and 88.1% (inactive)
Clc1ccc(SSc2ccc(Cl)cc2)cc1 | 95.9% (inactive) and 46.9% (inactive)
Cc1nnc(NC/C=C/c2ccccc2)s1 | 101% (inactive)
Cc1cccc(/C=C\C(=O)c2ccccc2)c1 | 87.7% (inactive) and 92.8% (inactive)
COC(=O)[C@H]1CCCN1C(=O)C1CCCN1C(=O)[C@@H](Cc1ccccc1)NC(=S)Nc1cc(C(F)(F)F)cc(C(F)(F)F)c1 (some centres not stated) | 97.2% (inactive) and 71.4% (inactive)
CNc1cc(-c2cccc(OC(F)(F)F)c2)nc2ccc(N3CCCC3)cc12 | -34.3% (active) and 9.17% (active) and 15.2% (inactive)
O=[N+]([O-])c1ccc(-n2[nH]nnc2=S)cc1 | 102% (inactive)
O=[N+]([O-])c1ccc(Oc2ccccc2)cc1 | 104% (inactive) and 89.5% (inactive)
CC(C(=O)O)n1cc(C#N)c(=O)[nH]c1=O (configuration not stated) | 103% (inactive) and 108% (inactive)
CNC(=O)c1cc(Oc2ccc(NC(=O)Nc3ccc(Cl)c(C(F)(F)F)c3)cc2)ccn1 | 3.89% (active) and -36.4% (active)
COc1ccc(/C(C#N)=C/c2ccccn2)cc1 | 101% (inactive) and 103% (inactive)
Nc1n[nH]c(=S)n1-c1ccc(Cl)cc1 | 100% (inactive)
CCOC(=O)C(C(=O)OCC)C(c1ccccc1)N1CCN(c2ccccc2)CC1 (configuration not stated) | 99.3% (inactive) and 83.2% (inactive)
OCCN1CCN(CCO)CC1 | 89.5% (inactive) and 73% (inactive) and 115% (inactive)
CC1=C(/C=C/C(C)=C/C=C/C(C)=C/C=N/NC(=S)NC(=S)N/N=C/C=C(C)/C=C/C=C(C)/C=C/C2=C(C)CCCC2(C)C)C(C)(C)CCC1 | 17.3% (inactive) and 3.05% (active)
NC(=O)NO | 94.8% (inactive) and 53.4% (inactive)
CN(Cc1ccccc1)Cc1ccccc1 | 96.7% (inactive)
O=C(Cc1cccc2ccccc12)N/N=C/c1ccc2c(c1)CCC2 | 65.8% (inactive)

Structure (SMILES) | growth
O=C(CN1CCN(c2cc3c(cc2F)c(=O)c(C(=O)O)cn3C2CC2)CC1)Nc1ccc(Cl)cc1 | 69.2% (inactive) and 86.8% (inactive)
CCN(CC)CCC(CNc1c2ccc([N+](=O)[O-])cc2nc2cc(OC)c(OC)cc12)c1ccccc1 (configuration not stated) | -6.05% (active) and -93.9% (active)
CN(C)c1ccc2nc3ccc(N)cc3[n+](-c3ccccc3)c2c1 | 62.1% (inactive) and -27.6% (active)
O=C(/C=C/c1ccccn1)c1ccccc1O | 55.3% (inactive) and 79.7% (inactive)
CCCCCN(CCCCC)CC(O)c1cc2c(c3ccccc13)CCCC2 (configuration not stated) | 71.1% (inactive) and 59.9% (inactive)
O=C(Nc1ccc(Br)cc1)c1cc(Br)ccc1O | 14.8% (inactive) and 14.7% (inactive)
Clc1ccc(NC(Nc2ccc(Cl)cc2)C(Cl)(Cl)Cl)cc1 | 80.9% (inactive) and 92.3% (inactive)
NC(=S)N/N=C(\c1ccc(Br)cc1)C1CC1 | 103% (inactive)
CC[N+](CC)(CC(=O)Nc1c(C)cccc1C)Cc1ccccc1 | 106% (inactive) and 98.5% (inactive)
NS(=O)(=O)c1cc2c(cc1Cl)NC(C(Cl)Cl)NS2(=O)=O (configuration not stated) | 80.9% (inactive) and 106% (inactive)
CC(=O)c1ccccc1O | 104% (inactive) and 81.9% (inactive) and 96.2% (inactive)
Cc1n[nH]c(=O)n(/N=C\c2c[nH]c3ccccc23)c1=O | 93.1% (inactive)
COc1cc2c(c(OC)c1OC)-c1ccc(OC)c(=O)cc1[C@@H](NC(C)=O)CC2 | 12.3% (inactive) and 44.9% (inactive)
O[C@H](c1cc(C(F)(F)F)nc2c(C(F)(F)F)cccc12)[C@@H]1CCCCN1 | 56.9% (inactive) and 67.1% (inactive)
COc1cc2nc(N3CCN(C(=O)C4COc5ccccc5O4)CC3)nc(N)c2cc1OC (configuration not stated) | 102% (inactive) and 88.9% (inactive)
COc1ccc(-c2cn[nH]c2-c2cc(OC)c(OC)c(OC)c2)cc1N | 12.4% (inactive) and 23% (inactive)
CC1CCCC(=O)O1 (configuration not stated) | 108% (inactive) and 97.9% (inactive)
CCNC(=O)Nc1ccc(-c2nc3c(c(N4CCOC[C@@H]4C)n2)CCN(C2COC2)C3)cc1 | 44.3% (inactive) and 2.19% (active)

Tested on: 786-0 renal
Test: as above
Settings: 10 µM unless noted

Structure (SMILES) | growth
CC(=O)Nc1cccc2c1CCCC2 | 95.8% (inactive) and 96.6% (inactive)
Clc1ccc(SSc2ccc(Cl)cc2)cc1 | 96.5% (inactive) and 66.8% (inactive)
Cc1nnc(NC/C=C/c2ccccc2)s1 | 100% (inactive) and 102% (inactive)
Cc1cccc(/C=C\C(=O)c2ccccc2)c1 | 79.7% (inactive)
COC(=O)[C@H]1CCCN1C(=O)C1CCCN1C(=O)[C@@H](Cc1ccccc1)NC(=S)Nc1cc(C(F)(F)F)cc(C(F)(F)F)c1 (some centres not stated) | 105% (inactive) and 99.2% (inactive)
CNc1cc(-c2cccc(OC(F)(F)F)c2)nc2ccc(N3CCCC3)cc12 | -86% (active) and -95.3% (active) and -67.6% (active)
O=[N+]([O-])c1ccc(-n2[nH]nnc2=S)cc1 | 106% (inactive)
O=[N+]([O-])c1ccc(Oc2ccccc2)cc1 | 103% (inactive) and 106% (inactive)
CC(C(=O)O)n1cc(C#N)c(=O)[nH]c1=O (configuration not stated) | 119% (inactive) and 101% (inactive)
CNC(=O)c1cc(Oc2ccc(NC(=O)Nc3ccc(Cl)c(C(F)(F)F)c3)cc2)ccn1 | 16.2% (inactive) and 15.5% (inactive)
COc1ccc(/C(C#N)=C/c2ccccn2)cc1 | 96.7% (inactive) and 73.8% (inactive)
Nc1n[nH]c(=S)n1-c1ccc(Cl)cc1 | 93.7% (inactive)
CCOC(=O)C(C(=O)OCC)C(c1ccccc1)N1CCN(c2ccccc2)CC1 (configuration not stated) | 104% (inactive) and 102% (inactive)
OCCN1CCN(CCO)CC1 | 108% (inactive) and 99.5% (inactive) and 99.4% (inactive)
CC1=C(/C=C/C(C)=C/C=C/C(C)=C/C=N/NC(=S)NC(=S)N/N=C/C=C(C)/C=C/C=C(C)/C=C/C2=C(C)CCCC2(C)C)C(C)(C)CCC1 | -41.4% (active) and -58.8% (active)
NC(=O)NO | 103% (inactive) and 59.7% (inactive)
CN(Cc1ccccc1)Cc1ccccc1 | 99.2% (inactive)
O=C(Cc1cccc2ccccc12)N/N=C/c1ccc2c(c1)CCC2 | 88% (inactive)

Structure (SMILES) | growth
O=C(CN1CCN(c2cc3c(cc2F)c(=O)c(C(=O)O)cn3C2CC2)CC1)Nc1ccc(Cl)cc1 | 70.1% (inactive) and 83.8% (inactive)
CCN(CC)CCC(CNc1c2ccc([N+](=O)[O-])cc2nc2cc(OC)c(OC)cc12)c1ccccc1 (configuration not stated) | -74.2% (active) and -91.6% (active)
CN(C)c1ccc2nc3ccc(N)cc3[n+](-c3ccccc3)c2c1 | 56.3% (inactive) and 38.7% (inactive)
O=C(/C=C/c1ccccn1)c1ccccc1O | 90.6% (inactive) and 91.4% (inactive)
CCCCCN(CCCCC)CC(O)c1cc2c(c3ccccc13)CCCC2 (configuration not stated) | 39.1% (inactive) and 27.2% (inactive)
O=C(Nc1ccc(Br)cc1)c1cc(Br)ccc1O | 0.723% (active) and 2.62% (active)
Clc1ccc(NC(Nc2ccc(Cl)cc2)C(Cl)(Cl)Cl)cc1 | 68.5% (inactive) and 93.6% (inactive)
NC(=S)N/N=C(\c1ccc(Br)cc1)C1CC1 | 113% (inactive) and 106% (inactive)
CC[N+](CC)(CC(=O)Nc1c(C)cccc1C)Cc1ccccc1 | 103% (inactive)
NS(=O)(=O)c1cc2c(cc1Cl)NC(C(Cl)Cl)NS2(=O)=O (configuration not stated) | 87.6% (inactive) and 104% (inactive)
CC(=O)c1ccccc1O | 104% (inactive) and 103% (inactive) and 101% (inactive)
Cc1n[nH]c(=O)n(/N=C\c2c[nH]c3ccccc23)c1=O | 123% (inactive)
COc1cc2c(c(OC)c1OC)-c1ccc(OC)c(=O)cc1[C@@H](NC(C)=O)CC2 | 17.5% (inactive) and 9.25% (active) and 15.4% (inactive)
O[C@H](c1cc(C(F)(F)F)nc2c(C(F)(F)F)cccc12)[C@@H]1CCCCN1 | 42.4% (inactive) and 56.6% (inactive)
COc1cc2nc(N3CCN(C(=O)C4COc5ccccc5O4)CC3)nc(N)c2cc1OC (configuration not stated) | 112% (inactive) and 93.5% (inactive) and 99% (inactive)
COc1ccc(-c2cn[nH]c2-c2cc(OC)c(OC)c(OC)c2)cc1N | 18.1% (inactive) and 25.6% (inactive)
CC1CCCC(=O)O1 (configuration not stated) | 92.6% (inactive) and 93.3% (inactive)
CCNC(=O)Nc1ccc(-c2nc3c(c(N4CCOC[C@@H]4C)n2)CCN(C2COC2)C3)cc1 | 36.6% (inactive) and 5.36% (active)
